Vc quorum ag: quorum light induction in luxS cqsA deficient V. cholerae. AID 588436. V. cholerae BH1578 lux reporter, luminescence, 6 h. actives 0.16% (n = 350,000). activation, % at 18.7 µM; in the data active means activation mostly above about 9.7%, no sharp cut-off; inconclusive means no clear call, values can overlap the other calls; inactive means mostly below about 3.7%
MazEF act: increases E. coli MazEF RNase cleavage of RNA | P0AE70 | FAM/BHQ RNA-DNA oligo cleavage fluorescence, 5 h | activation, % at 20 µM | actives 0.32% (n = 350,000) | AID 504720; in the data active means activation above about 50%
BoNT F protease: inhibitors of Botulinum neurotoxin F light chain protease | Multiplex microsphere protease cleavage assay, flow cytometry | actives 0.22% (n = 360,000) | AID 588497 | inhibition, % at 10 µM; in the data active means inhibition above about 35%, passing the limit was not always enough; inconclusive means no clear call, values can overlap the other calls; further: plate controls were buffer without enzyme for full effect and enzyme alone for no effect
BoNT-A LC inh2: BoNT A light chain protease inhibition; multiplex microsphere protease substrate cleavage, flow cytometry; inhibition, % at 10 µM; actives 0.17% (n = 360,000); AID 588499; further: plate controls were buffer without enzyme for full effect and enzyme alone for no effect
Autofluor counter: compound fluorescence in toxin protease inhibitor counterscreen; AID 624483; compound autofluorescence counterscreen, microsphere flow cytometry; hits give high values; actives 3.1% (n = 360,000); fluorescence intensity (concentration not given with the values); in the data active means fluorescence intensity above about 16000; inconclusive means no clear call, values can overlap the other calls
Anthrax LF inh2: anthrax lethal factor protease inhibition. P15917. multiplex microsphere protease cleavage assay, LF. inhibition, % at 10 µM. actives 0.12% (n = 360,000). AID 588501; further: plate controls were buffer without enzyme for full effect and enzyme alone for no effect
Target sequence (P15917 whole entry, looked up): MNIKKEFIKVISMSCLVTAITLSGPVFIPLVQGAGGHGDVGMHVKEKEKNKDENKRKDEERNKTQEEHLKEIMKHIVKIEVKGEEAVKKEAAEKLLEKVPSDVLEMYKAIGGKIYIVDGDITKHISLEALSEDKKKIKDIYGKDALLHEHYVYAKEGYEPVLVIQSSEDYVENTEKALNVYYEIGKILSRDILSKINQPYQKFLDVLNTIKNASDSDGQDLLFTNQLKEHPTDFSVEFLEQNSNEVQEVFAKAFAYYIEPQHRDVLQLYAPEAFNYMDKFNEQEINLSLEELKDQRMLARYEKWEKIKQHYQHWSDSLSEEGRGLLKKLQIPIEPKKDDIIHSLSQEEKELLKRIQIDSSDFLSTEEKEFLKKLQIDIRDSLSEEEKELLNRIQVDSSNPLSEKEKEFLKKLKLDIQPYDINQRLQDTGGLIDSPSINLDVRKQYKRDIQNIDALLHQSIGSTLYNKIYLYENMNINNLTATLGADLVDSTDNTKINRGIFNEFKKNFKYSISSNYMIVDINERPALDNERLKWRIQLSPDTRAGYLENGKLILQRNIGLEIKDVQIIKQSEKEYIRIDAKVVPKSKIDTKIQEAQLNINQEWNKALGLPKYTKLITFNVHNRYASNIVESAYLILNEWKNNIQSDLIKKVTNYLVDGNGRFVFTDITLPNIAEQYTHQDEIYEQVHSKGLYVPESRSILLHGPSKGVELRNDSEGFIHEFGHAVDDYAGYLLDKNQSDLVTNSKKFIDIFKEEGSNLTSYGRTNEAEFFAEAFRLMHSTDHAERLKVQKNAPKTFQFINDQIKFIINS
Active calls of the source: *; i = inactive; ? = inconclusive; · = no result given. In the library only some 3.9% were active in any assay of this set; here they are far more common. Unless noted, no stated cut-off is given here; in the data, active means inhibition above about 30%; inconclusive means no clear call, values can overlap the other calls; inactive means below that.

SMILES	Vc quorum ag	MazEF act	BoNT F protease	BoNT-A LC inh2	Autofluor counter	Anthrax LF inh2
COc1ccc(CNCCc2ccccc2)cc1OCC(N)=O	-1	3	3	4	20991*	0
Cc1nnc(SCC(=O)Nc2ccc3c(c2)OCO3)s1	0	-1	-2	1	5453	-2
COC(=O)c1cc(OC)c(OC)cc1NC(=S)N1CCC(C(N)=O)CC1	i	-6	-6	-4	17588*	-3
O=C(NC1CCCCC1)C(c1ccco1)N(C(=O)c1csnn1)c1ccc(Cl)cc1 (centres undefined)	1	-3	7	-2	3854	5
COCCNC(=O)c1ccc2c(c1)CCN2S(C)(=O)=O	0	6	5	0	?	0
Oc1ccc(Cl)cc1CNCC1CCCO1 (centres undefined)	-5	-2	-7	-4	20694*	-2
CC(=O)Nc1ccc(NC(=O)C(C)OC(=O)C23CC4CC(CC(Cl)(C4)C2)C3)cc1 (centres undefined)	0	10	-9	0	4095	0
Cc1nn(-c2cccc(Cl)c2)c2c1C(c1ccncc1)C(C#N)=C(N)O2 (centres undefined)	0	5	4	0	9376	8
O=c1c(Br)ccc(Br)cc1Br	i	7	5	0	3473	0
CCOc1ccc(C(C)(N)C(=O)O)cc1 (centres undefined)	-2	-3	0	?	22131*	1
O=S(=O)(c1ccccc1)c1cnc(-c2cccnc2)nc1-c1ccc(Cl)c(Cl)c1	i	-1	11	9	17469*	-21
O=C(c1ccc2nc3ccccc3c(=O)n2c1)N1CCN(Cc2ccc3c(c2)OCO3)CC1	-3	-2	6	2	9756	2
CCOC(=O)C1CCN(C(=O)CN(c2ccc3c(c2)OCCO3)S(=O)(=O)c2ccccc2)CC1	-1	1	2	1	5585	1
O=C(NCC1CCCO1)C(Cc1ccccc1)N1C(=O)C2C3C=CC(C4CC34)C2C1=O (centres undefined)	0	11	0	0	4609	-2
CN(C)c1ccc(/C=N/N(CCC#N)C2=NS(=O)(=O)c3ccccc32)cc1	1	140*	6	0	3849	7
CC(=O)CSc1nc(C(F)(F)F)cc(=O)n1-c1ccccc1	i	-1	-3	-1	20676*	-2
O=S1(=O)[C@H]2C[C@@H]3C=C[C@@]2(CN1Cc1ccc(F)cc1)O3	0	7	4	0	2870	6
Nc1ccc(-c2c3ccc(=O)cc-3oc3cc(O)ccc23)cc1C(=O)O	i	·	?	21	9781	128*
O=C(CCSc1nc(-c2ccco2)cc(C(F)(F)F)n1)N1CCN(c2ccccc2)CC1	-1	-3	-6	-1	3320	-6
CC(C)=CCSc1nnc([C@@H](NC(=O)OC(C)(C)C)C(C)C)o1	i	-4	0	?	22591*	-2
O=C(OC1CCCCC1=O)c1ccc(F)c(S(=O)(=O)N2CCOCC2)c1 (centres undefined)	-1	-2	?	?	?	?
COc1ccc(CCNCc2ccccn2)cc1OC	-1	0	-3	-2	16567*	-4
COc1cc2c(cc1OC)CN(S(=O)(=O)/C=C/c1ccccc1)CC2	i	9	40*	0	3399	4
Cc1ccc(CN(CC(=O)NCCc2ccccc2)C(=O)CCCC(=O)Nc2cc(C)on2)cc1	i	4	0	0	17240*	0
Cc1ccsc1C1C2=C(CC(C)(C)CC2=O)Nc2ncnn21 (centres undefined)	0	7	-12	0	5800	-3
SMILES	Vc quorum ag	MazEF act	BoNT F protease	BoNT-A LC inh2	Autofluor counter	Anthrax LF inh2
CCCCCCCCNC(=O)/C(C#N)=C/c1ccccc1[N+](=O)[O-]	0	122*	2	0	1924	-1
CCN(CC)C(=O)c1nc[nH]c1C(=O)N1CCc2ccccc2C1	i	2	0	0	3802	-1
COC(=O)c1ccc2c(=O)[nH]c(CN3c4ccccc4CC3C)nc2c1 (centres undefined)	i	2	-2	?	19519*	-7
O=C(C1=NN[C@@H]2C(=O)N(c3cccc(C(F)(F)F)c3)C(=O)[C@H]12)c1ccc2ccccc2n1	0	96*	-1	1	2689	-3
COc1ccc(-c2nnc(SCC(=O)N3CCC(Cc4ccccc4)CC3)o2)cc1OC	4	3	-3	0	22436*	-5
Cc1cc(C(=O)N2CCN(c3ccccc3)CC2)c(C)o1	0	1	-2	-2	17012*	-1
O=S1(=O)CCC(N2CCOCC2)C1 (centres undefined)	0	1	-4	?	23902*	-4

High-throughput results from PubChem.
